Hit rate of the full screen: of about 310,000 compounds, about 17,000 (5.5%) were called active. Roughly 11% stayed inconclusive and do not appear here. This is one part of a sample in which actives are shown more often than they occur. Calls follow the shape of the dose curve; as a rule, active = well fitted inhibition curve with a large enough effect; inconclusive = small, poorly fitted or top-dose-only effect, or effect the other way; inactive = no such curve, though single readings can be large or run the other way.
target: Nuclear receptor ROR-gamma (Mus musculus) (UniProt P51450); test: qHTS for inhibitors of ROR gamma transcriptional activity; conditions: Drosophila S2 Gal4-RORgamma UAS-luciferase reporter, 20 h; series mostly up to 53.6 µM; activity change, negative = inhibition: at the top concentration; also: nearly all actives have a fitted effect of over 60% in size
Sequence (P51450 whole entry, looked up, the tested form may be a part): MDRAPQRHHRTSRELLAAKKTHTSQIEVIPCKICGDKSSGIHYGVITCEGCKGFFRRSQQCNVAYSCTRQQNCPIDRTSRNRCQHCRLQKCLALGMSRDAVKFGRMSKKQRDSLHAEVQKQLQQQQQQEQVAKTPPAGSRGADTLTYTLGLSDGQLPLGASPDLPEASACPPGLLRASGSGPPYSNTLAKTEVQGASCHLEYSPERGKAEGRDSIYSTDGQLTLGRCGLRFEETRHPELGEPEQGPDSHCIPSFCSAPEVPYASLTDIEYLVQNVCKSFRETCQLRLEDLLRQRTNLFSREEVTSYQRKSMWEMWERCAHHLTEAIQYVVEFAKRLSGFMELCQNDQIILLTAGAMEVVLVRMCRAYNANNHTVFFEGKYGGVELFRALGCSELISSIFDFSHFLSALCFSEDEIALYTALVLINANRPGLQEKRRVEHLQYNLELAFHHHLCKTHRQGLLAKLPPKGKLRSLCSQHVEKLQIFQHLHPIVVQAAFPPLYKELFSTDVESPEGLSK
Procedure, shortened: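 Compounds are pin-transferred onto Drosophila Schneider cells expressing a copper-inducible Gal4–ROR gamma transactivation domain fusion. After 1 hr, copper sulfate is added to 700 uM final; luciferase is read 20 hr later.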
% is scaled to controls: 0 for no effect and ±100 for the full control effect; potency is read from the fitted curve at half-maximal effect.

Activity change, negative = inhibition, inactive:
Cc1ccc(NC(=O)c2ccn(C(=O)Nc3ccccc3)n2)c(C)c1 4.67%
COc1ccccc1CNS(=O)(=O)c1ccc2c(c1)NC(=O)CS2 14%
Cc1nnsc1C(=O)N/N=C/c1cccc(C(F)(F)F)c1 22.6%
O=C(NCc1ccco1)/C(=C/c1ccco1)NC(=O)c1ccccc1 0.839%
Cc1ccnc(N2CCCC(C(=O)NC3CC3)C2)n1 (stereo not drawn) 1.65%
COc1ccc(N)c(OC)c1 -20.4%
O=C(Cc1c[nH]c2ccccc12)N/N=C/c1cccc(F)c1 48.8%
O=[N+]([O-])c1ccccc1/C=N/n1c(COc2ccccc2)n[nH]c1=S -17.4%
Cc1cc(SCc2c(F)cccc2Cl)nc(=O)[nH]1 2.04%
Cc1cccc(C(=O)NNC(=O)c2cccc([N+](=O)[O-])c2)c1 -1.97%
COc1ccc(N2CCN(CCNC(=O)Nc3cc(Cl)ccc3Cl)CC2)cc1 -9.76%
CN(c1ccc(OCC(=O)O)cc1)S(=O)(=O)c1ccc2ccccc2c1 -8.22%
Cn1c(=O)c2c(nc(NCc3ccccc3)n2CC(N)=O)n(C)c1=O 13.7%
CC(=O)N1CCSc2ccc(S(=O)(=O)N3CCC(C)CC3)cc21 13.9%
CCn1ccnc1CN(C)C(=O)c1cc(COc2ccc(Cl)cc2OC)on1 30%
COc1ccc(S(=O)(=O)n2cnc3ccccc32)c(C)c1 40%
O=C(/C=C/c1ccc(F)cc1)NCCNC(=O)/C=C/c1ccc(F)cc1 29.2%
Cc1ccccc1/C=C\c1nc(O)c([N+](=O)[O-])c(=O)[nH]1 21.3%
COc1ccc(/C=C/c2c(-c3cccc(C)c3)oc3ccc(-c4ccc5c(c4)OCO5)cc23)cc1 -3.64%
CCc1cc(=O)oc2c(C)c(OCC(=O)NCCN3CCOCC3)ccc12 -18%
COc1cccc(CNC(=O)CCCC(=O)Nc2cccc([N+](=O)[O-])c2)c1 34.9%
COCCn1cnc2c1c(=O)n(CC(=O)NN)c(=O)n2Cc1ccccc1 -27.2%
Cc1c2cnn(CC(=O)NCc3ccccn3)c(=O)c2c(C)n1Cc1ccc(Cl)cc1 4.88%
OC(c1nc2ccc(F)cc2[nH]1)C(O)c1nc2ccc(F)cc2[nH]1 (stereo not drawn) -2.57%
N#Cc1ccc(S(=O)(=O)NCC(=O)OCC(=O)NCCc2ccccc2)cc1 -1.08%
Cc1ccc(-c2cc(C(F)(F)F)n3ncc(C(=O)N4CCCCC4c4cccnc4)c3n2)cc1 (stereo not drawn) 12%
Cc1ccnc(Nc2nc3ccccc3s2)n1 -0.115%
CC(=O)c1cccc(NC(=O)COc2ccc(S(=O)(=O)N3CCOCC3)cc2)c1 4.94%
O=C(CN1CCCCCC1)Nc1ccc(S(=O)(=O)N2CCCCC2)cc1 -0.816%
COc1ccccc1OCc1nnc(SCC(N)=O)n1-c1ccccc1 7.44%
CCc1ccc(NC(=O)NC(C)c2ccc3c(c2)OCO3)cc1 (stereo not drawn) 7.61%
COc1ccccc1N1CC(C(=O)Nc2nnc(SCC(=O)NCC3CCCO3)s2)CC1=O (stereo not drawn) 2.4%
O=C(Nc1ccncc1)c1ccc(Cl)c([N+](=O)[O-])c1 -5.13%
O=C(C1CC(=O)N(C2CCCCC2)C1)N1CCN(c2ccccc2)CC1 (stereo not drawn) -40.1%
COc1cccc(CNC(=O)C2CCCN(S(=O)(=O)N3CC(C)CC(C)C3)C2)c1 (stereo not drawn) -19.7%
O=C(c1cnc(Cl)c(Cl)c1)N1CCN(S(=O)(=O)c2ccc(F)cc2)CC1 15.9%
CNC(=O)C(=O)N/N=C/c1ccccn1 0.172%
O=C(Nc1ccc(S(=O)(=O)Nc2ncccn2)cc1)C12CC3CC(CC(C3)C1)C2 -7.39%
CC(C)(C)C1CCC(C(=O)NCC(c2cccs2)N2CCOCC2)CC1 (stereo not drawn) 28.7%
Cc1cc(=O)n2nc(N3CCCC(C(=O)NCc4cccc(Cl)c4)C3)sc2n1 (stereo not drawn) -0.13%
CCn1c(=O)c2ccccc2n(CC(=O)N2CCCc3ccccc32)c1=O -16%
COc1cccc(NC(=O)c2ccccc2SC)c1 36%
CCCc1ccc(OCC(O)CN2CCN(C(=O)OCC)CC2)cc1 (stereo not drawn) 16.4%
Cc1ccnc2nc(C(=O)OCC(=O)N(CC(C)C)CC(C)C)nn12 25.7%
O=C1N/C(=C/c2cccn2-c2ccccc2)C(=O)N1c1cccc(Cl)c1 -33%
CC(Sc1nnc(CNC(=O)c2ccccc2F)n1C)C(=O)Nc1nccs1 (stereo not drawn) 44.3%
COc1ccc(C2c3[nH]c4ccccc4c3CCN2CCCn2cccn2)cc1C (stereo not drawn) -4.28%
O=C1C(=O)N(CC2COc3ccccc3O2)c2ccccc21 (stereo not drawn) -0.423%
Cc1noc(C)c1/C=N/Nc1ccc2ccccc2n1 18.6%
Cc1cccn2c(=O)c(C=O)c(Nc3ccc(S(N)(=O)=O)cc3)nc12 -41.3%
CS(=O)(=O)c1ccc2nc(NC(=O)c3ccc(N4CCCC4=O)cc3)sc2c1 33.9%
Cc1cccc(NC(=O)C2CCCN(C(=O)Nc3ccc(F)cc3)C2)c1C (stereo not drawn) 1.81%
CCOC(=O)c1cn[nH]c1NC(=S)Nc1ccccc1 0%
COc1ccc(CN2CC(C(=O)NCCc3ccc(Cl)cc3)CC2=O)cc1 (stereo not drawn) 17.2%
Cc1ccc(S(=O)(=O)N(C)C)cc1NC(=O)COC(=O)C1COc2ccccc2O1 (stereo not drawn) 1.8%
O=C(O)c1ccc2c(=O)n3c(nc2c1)/C(=C/c1ccc(OC(F)F)cc1OC(F)F)CC3 2.65%
COc1ccc(C(=O)c2c(C)c(CCC#N)n3ccccc23)c(OC)c1 3.97%
Cc1cc(C2=NNC(=Nc3ccc(S(=O)(=O)N4CCOCC4)cc3)SC2)c(C)n1CC1CCCO1 (stereo not drawn) 9.62%
COc1cc(C(=S)NC2CCCCC2)ccc1O -15.6%
COc1ccc2nc(NC(=O)NC3CCCCC3)sc2c1 5.57%
C=CCN1C(=O)C(Cc2cccc(Cl)c2)S/C1=N/N=C/c1ccco1 (stereo not drawn) -19%
CCn1c(SCC(=O)NNC(=O)c2ccc(OC)cc2)nnc1C(C)C -32.5%
Cc1ccc(NC(=O)N2CCC(O)(c3cccnc3)CC2)cc1 15.3%
O=S(=O)(NCc1cccnc1)c1ccc(Br)s1 12.6%
COc1ccc(CCNC(=O)c2cnc(Cl)c(Cl)c2)cc1 -3.9%
CCOC(=O)COc1nc(C)cc(C(F)(F)F)c1C#N 1.74%
O=S(=O)(Cc1nnnn1-c1ccccc1)c1ccccc1 -13.6%
O=C(c1n[nH]c2c1CCC2)N1CCCC(Nc2cccc(F)c2)C1 (stereo not drawn) 23.1%
COc1ccc(CN(C)C(=O)Cc2ccsc2)c(OC)c1OC 1.53%
COc1ccc(N2C(=O)C3CCCN3C2c2cccc(OC)c2)cc1 (stereo not drawn) 3.84%
Cc1ccccc1NC(=O)C1CCN(C(=O)NC2CCCCC2)CC1 -26.7%
Nc1nc(SCC(=O)Nc2ccc(Cl)cc2C(F)(F)F)n[nH]1 0.96%
COc1ccccc1-c1nnc(SCC(=O)Nc2ccccc2)o1 -0.697%
COc1ccc(CCNC(=O)CCNS(=O)(=O)c2cc(Br)cnc2N)cc1OC -3.84%
CS(=O)(=O)N(CC(=O)N1CCOCC1)c1cccc(Cl)c1Cl -9.65%
O=C(NCCCn1ccnc1)/C(=C\c1ccccc1F)NC(=O)c1ccccc1 -8.54%
O=C(N/N=C/c1c[nH]c2ccccc12)c1cc2ccccc2o1 -36.8%
C/C(=N\NC(=O)Cc1ccccc1[N+](=O)[O-])c1cccnc1 26.2%
COC(=O)Cn1cc(C(=O)c2cccs2)c2ccccc21 23.9%
CCC1Oc2ccccc2N(CC(=O)NCCCN2CCN(CC)CC2)C1=O (stereo not drawn) 1.84%
Cc1noc(C)c1CCC(=O)N1CCCC(CO)(Cc2ccccc2)C1 (stereo not drawn) 26.1%
COc1cccc(C(=O)Nc2ccc(NC(=O)c3ccco3)cn2)c1 25.9%
COC(=O)C1=C(O)/C(=C/c2ccc(OCC(=O)Nc3ccccc3)cc2)N=C1C 1.63%
NC(=O)c1cc2ccccc2o/c1=N/NC(=O)c1cccc(F)c1 0%
CCOC(=O)c1ccc(NC(=O)c2cc(=O)[nH]c3ccccc23)cc1 5.91%
O=C(C[n+]1cc(Br)cc2ccccc21)c1ccc(F)cc1 19%
O=C(NC1CCN(S(=O)(=O)c2ccc(F)cc2)CC1)c1ccccc1 -28.7%
O=C(c1ccc(Br)o1)N1CCN(CCOc2ccccc2)CC1 -19.1%

Potency, active:
CCNC(=S)Nc1ccc(OC(F)(F)F)cc1 8.91 µM
CN(NS(=O)(=O)c1cccs1)c1ncc(C(F)(F)F)cc1Cl 5.62 µM
CCOC(=O)CNC(=O)CSc1nnc(COc2ccc(Cl)cc2)n1CC 7.94 µM
COc1cc(/C=N/O)cc(Br)c1OCc1cccc(Cl)c1 10 µM
O=C(c1ccco1)N(Cc1nc2ccccc2c(=O)[nH]1)C1CCCC1 1.58 µM
CC(C)c1ccc(NC2CCCN(C(=O)c3ccncc3)C2)cc1 (stereo not drawn) 2.51 µM
CCCc1ccc(OCC(=O)NNC(=S)NC(=O)c2ccco2)cc1 12.6 µM
CN(C)c1ccc(/C=C/C(=O)c2ccc(O)cc2)cc1[N+](=O)[O-] 1.41 µM
CCc1ccccc1N1CN(Cc2ccco2)CNC1=S 4.47 µM
Fc1ccc(-c2ccc(CNCc3ccccn3)o2)cc1Cl 11.2 µM
Cc1ccc(NC(=S)NC2CCCC2)cc1 3.55 µM
COc1ccc(C(=O)NC2=NCCS2)c(OC)c1 11.2 µM
C=CCNc1scc(-c2ccccc2)[n+]1CC=C 12.6 µM
O=C(Nc1ccc(NC(=O)c2cccs2)cn1)c1ccco1 11.2 µM
Cc1ccc(C(=O)Nc2nnc(C3=COCCO3)o2)cc1C 0.282 µM
Cc1c(C)c(C)c2[nH]c(=S)[nH]c2c1C 2.82 µM
CC1=CC(C)(C)N(C(=O)CSc2nccn2C)c2cc(C)ccc21 11.2 µM
CCOC(=O)c1c(NC(=O)CCl)sc(C(=O)N(CC)CC)c1C 20 µM
O=C(Nc1cccc(C(F)(F)F)c1)c1cc(Br)cc(Br)c1O 5.01 µM

Potency, inactive:
COc1cccc(/C=N/Nc2ccc(Cl)nn2)c1
